eLon inh = inhibitors of E. coli Lon protease, primary screen, biochemical, fluorescence polarization. purified E. coli Lon protease. inhibition, % at 7.94 µM. 360,000 compounds, 0.42% hits; in the data active = inhibition above about 13%, passing the limit was not always enough
MEX-5 binding = MEX-5 zinc finger RNA-binding disruptors – biochemical, C. elegans, fluorescence polarization, MLPCN library, primary screen; AID 1832, 2009; Zinc finger protein mex-5 (Caenorhabditis elegans), Q9XUB2; 300,000 compounds, 0.38% hits; activity score (negative = inhibition of binding), % at 10 µM; MEX-5/FITC-TCR2 RNA binding; active compounds read low;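 active = inhibition past about -25% in most replicates, and total fluorescence under double the plate's negative control median, limit read from the data; inconclusive = replicates evenly split on the limit, or fluorescence at least double controls; inactive = too little inhibition in most replicates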
BCLXL inh = inhibitors of human Bcl-xL, primary screen, biochemical, fluorescence polarization, HTS; Bcl-2-like protein 1 (Homo sapiens), Q07817; GST-Bcl-xL / FITC-Bim BH3 peptide fluorescence polarization; AID 2129, 2009; inhibition, % at 10.9 µM; 320,000 compounds, 0.7% hits;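 active = inhibition above the mean of all tested compounds plus 3 SD, cutoff set per campaign, cut at about 30% in these data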;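 also: inhibitors lower millipolarization by displacing the labeled peptide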
GLD-1 RNA inh = GLD-1/TGE RNA complex disruptors, primary screen, biochemical, fluorescence polarization. inhibition, % at 5.96 µM. Female germline-specific tumor suppressor gld-1 (Caenorhabditis elegans), Q17339. 320,000 compounds, 0.44% hits. purified GLD-1 + fluorescein TGE RNA;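 active = percent inhibition above a per-plate cutoff, the plate mean of test compounds plus 3 SD, cut at about 30% in these data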
MCL1-BIM inh = inhibitors of MCL1 binding to BIM-BH3, primary screen, biochemical, fluorescence polarization; Induced myeloid leukemia cell differentiation protein Mcl-1 (Homo sapiens), Q07820; GST-MCL1 / FITC-Bim-BH3 fluorescence polarization; inhibition, % at 10.9 µM; 320,000 compounds, 0.68% hits; AID 2057, 2009;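 active = inhibition above the mean inhibition of all tested compounds plus 3 SD, set per campaign, cut at about 40% in these data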;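 also: higher means more loss of mP so more displacement of Bim peptide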
Target sequence (Q07820 whole entry, looked up): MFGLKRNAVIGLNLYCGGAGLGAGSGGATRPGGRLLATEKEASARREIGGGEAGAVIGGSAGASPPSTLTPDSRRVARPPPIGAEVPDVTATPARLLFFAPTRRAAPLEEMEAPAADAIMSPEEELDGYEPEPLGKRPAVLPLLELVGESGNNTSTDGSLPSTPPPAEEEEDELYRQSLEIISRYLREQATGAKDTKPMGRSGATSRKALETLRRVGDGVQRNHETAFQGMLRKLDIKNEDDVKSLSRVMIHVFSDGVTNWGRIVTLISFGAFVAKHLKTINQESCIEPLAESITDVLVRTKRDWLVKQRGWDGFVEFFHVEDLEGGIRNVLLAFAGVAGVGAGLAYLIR
A number is an active result; – = inactive; ? = inconclusive; · = no result given; ! = not confirmed by another sample. Shown are actives, neighbours in structure and some others; about 1.4% of the full set was active somewhere.

SMILES	eLon inh	MEX-5 binding	BCLXL inh	GLD-1 RNA inh	MCL1-BIM inh
O=C(N/N=C/c1c(O)n(C2CCCCC2)c(=S)[nH]c1=O)c1ccccc1	–	–	–	–	–
CCOP(=O)(Cc1ccccc1)OCC	–	–	–	–	–
O=C(NCC1=C(c2ccc3ccccc3c2)C[C@@H]2CC[C@H]1N2Cc1ccco1)c1ccc([N+](=O)[O-])cc1	–	·	·	·	·
COc1cccc(C2(O)CCN(CC(=O)Nc3nc(C)cs3)CC2)c1	–	-51.2	–	–	–
O=c1[nH]c(=O)n(Cc2ccccc2)c(O)c1/C=C1\C=Nc2ccccc21	–	?	–	–	–
Cc1ccc2cc(CNCCc3ccccc3C)c(=O)[nH]c2c1	–	–	–	–	–
CCCNC(=O)N1[C@H]2CC[C@@H]1C(C(=O)OC)=C(c1ccc(-c3ccccc3)c(F)c1)C2	–	·	–	–	–
COc1ccc(N=Cc2c(O)n(Cc3ccccc3)c(=S)[nH]c2=O)c(OC)c1	–	-57.5	–	–	–
CN1C(=O)C(=Cc2sc(=O)n(-c3ccccc3)c2N2CCCCC2)C(=O)N(C)C1=O	–	-46.4	·	·	·
COc1ccc(OC(=O)N(C)C[C@@H]2OCc3ccccc3-c3c(n(C)c4ccccc34)C(=O)N([C@H](C)CO)C[C@@H]2C)cc1	–	·	·	·	·
CCOC(=O)c1c(-n2c(C)cc(C=C3C(=O)NC(=O)NC3=O)c2C)sc2c1CCCC2	–	-45.4	–	–	–
O=c1[nH]c(=O)n(CC2CCCO2)c(O)c1/C=C1\C=Nc2ccccc21 (configuration not stated)	–	-35.7!	–	–	–
O=c1[nH]c(=O)n(-c2ccc(F)cc2)c(O)c1/C=C1\C=Nc2ccccc21	–	-36.5	–	–	–
O=[N+]([O-])c1cc(-c2ccc([As](=O)(O)O)cc2)ccc1[As](=O)(O)O	·	-46.3	·	·	·
COC(=O)Cn1cc(C=C2C(=O)N(C)C(=O)N(C)C2=O)c2ccccc21	·	-80.1	–	–	–
N#CC(C#N)=Cc1ccc(-c2ccccc2)o1	·	-42.7	–	–	–
Clc1cccc(C2NCCc3[nH]cnc32)c1 (configuration not stated)	–	–	–	–	–
COc1ccc(OC)c(N=Cc2c(O)n(Cc3ccccc3)c(=S)[nH]c2=O)c1	–	-47.0	–	–	–
CCCNC(=O)N1[C@H]2CC[C@@H]1C(C(=O)OC)=C(c1ccc(F)cc1OCc1ccccc1)C2	–	·	–	–	–
O=C(N/N=C/C1C(=O)NC(=S)N(c2ccccc2)C1=O)c1cc(Br)c(O)c(Br)c1 (configuration not stated)	–	-79.5	–	–	–
CCN(CC)C(=O)c1ccc2c(c1)C1C=CCC1C(C(=O)O)N2 (configuration not stated)	–	-55.7	·	·	·
COc1ccc(OC)c(N2C(=O)NC(=O)/C(=C\c3ccc([N+](=O)[O-])s3)C2=O)c1	–	-39.7	–	–	–
O=c1[nH]c(=O)n(-c2ccccc2F)c(O)c1/C=C1\C=Nc2ccccc21	–	–	–	–	–
CCOC(=O)c1c(/N=C/C2C(=O)NC(=S)NC2=O)sc(C)c1C	·	?	–	–	–
Cc1cccc(N2C(=O)NC(=O)/C(=C\c3cc(C)n(-c4sc5c(c4C#N)CCCC5)c3C)C2=O)c1C	–	–	–	–	–
CCN(CC)C(=O)Cn1cc(C=C2C(=O)N(C)C(=O)N(C)C2=O)c2ccccc21	–	?	–	–	–
CCOC(=O)c1c(/N=C/C2C(=O)NC(=S)NC2=O)sc2c1CCC2	–	-30.5	–	–	–
COc1ccc(Cn2c(O)c(C=Nc3c(C)n(C)n(-c4ccccc4)c3=O)c(=O)[nH]c2=O)cc1	–	–	–	–	–
